Among all 330,000 compounds or so, about 20 (0.006%) were called active. About 1% were inconclusive and are not listed. This is one part of a sample in which actives are shown more often than they occur. Calls follow the shape of the dose curve; as a rule, active = well fitted inhibition curve with a large enough effect; inconclusive = small, poorly fitted or top-dose-only effect, or effect the other way; inactive = flat fitted curve, though single readings scatter.
What follows are compounds tested against Protein phosphatase EYA2 (Homo sapiens) (UniProt O00167) (assay: qHTS Assay for Inhibitors of the Phosphatase Activity of Eya2). Conditions: recombinant Eya2, OMFP fluorescence dephosphorylation (OMFP is methylfluorescein phosphate); series mostly up to 76.9 µM; activity, negative = inhibition: at the top concentration.
Excerpt: The Eya family of proteins are essential co-activators of the Six1 transcription factor. Six1 is a developmental gene that is abnormally re-expressed in a large percentage of breast cancers. This over-expression plays a causal role in the initiation and metastatic development of breast cancers. The Eya family of proteins was also found to contain a unique HAD phosphatase domain with protein tyrosine phosphatase activity which can potentially play a role in Six1-mediated breast tumorigenesis. […] We have developed and optimized a 1536 well fluorescence-based HTS assay targeting the phosphatase activity of Eya2. Inhibitors found against Eya2 could serve as potential therapeutic tools to inhibit Six1-mediated breast tumorigenesis and to increase the efficiency of radiation and certain chemo therapy. These inhibitors could also be used as chemical probes to study the function of Eya2's phosphatase activity and its role in Six1-mediated breast tumorigenesis.
The Eya2 enzyme was kindly provided by the laboratory of Dr. Rui Zhao. The 3-O-methyl-fluorescein phosphate (OMFP) substrate and all buffer reagents were purchased from Sigma Aldrich. qHTS Assay Setup: 1. Buffer- 50 mM HEPES pH 7.5, 50 mM NaCl, 5 uM MgCl2, 0.05% BSA, 1 mM DTT. 2. OMFP Stock- 10 mM solution prepared in 100% DMSO and stored in single use aliquots at -20C. Assay Procedure- 1. Dispense 1.5 ul per well of Eya2 at 0.2 uM in black medium binding 1536 well Greiner plate 2. Transfer 23 nl of compound and control compound (EGTA) to plate 3. Incubate at ambient for 10 minutes 4. Dispense 1.5 ul per well of OMFP at 50 uM 5. Incubate at ambient for 10 minutes 6. Read on ViewLux using Excitation = 485 nm, Emission = 525 nm
% is scaled to controls: 0 for no effect and ±100 for the full control effect.

Chain of Protein phosphatase EYA2 (Homo sapiens) (O00167 whole entry, looked up, the tested form may be a part): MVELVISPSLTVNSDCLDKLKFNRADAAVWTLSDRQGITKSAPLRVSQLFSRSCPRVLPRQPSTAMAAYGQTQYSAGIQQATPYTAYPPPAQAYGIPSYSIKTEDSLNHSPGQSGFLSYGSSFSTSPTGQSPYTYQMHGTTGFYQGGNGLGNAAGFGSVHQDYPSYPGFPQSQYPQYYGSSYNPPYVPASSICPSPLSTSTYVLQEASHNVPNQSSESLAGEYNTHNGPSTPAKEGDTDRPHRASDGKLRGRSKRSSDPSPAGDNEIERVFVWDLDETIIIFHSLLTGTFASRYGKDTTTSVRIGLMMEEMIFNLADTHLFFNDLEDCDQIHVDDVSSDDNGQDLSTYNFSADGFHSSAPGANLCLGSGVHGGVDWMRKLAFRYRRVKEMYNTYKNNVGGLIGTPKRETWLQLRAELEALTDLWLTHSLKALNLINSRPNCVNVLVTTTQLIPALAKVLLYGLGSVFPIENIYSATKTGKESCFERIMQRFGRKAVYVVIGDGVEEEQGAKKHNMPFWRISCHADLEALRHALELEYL

activity, negative = inhibition, inactive:
CN(C)S(=O)(=O)c1ccc(C(=O)NCCN=C2NS(=O)(=O)c3ccccc32)cc1 -23.4%
CC(C)CN(C(=O)CN1CCN(S(=O)(=O)c2ccccc2)CC1)c1c(N)n(CC(C)C)c(=O)[nH]c1=O 2.96%
O=C(C[C@H]1C/C=C\C[C@@H](NC(=O)OCC2c3ccccc3-c3ccccc32)C(=O)O[C@@H](c2ccccc2)CNC1=O)N[C@H](CO)Cc1ccccc1 -18.4%
CC(C)=CCN1CCN(Cc2ccc(Oc3ncccn3)cc2)CC1CCO (configuration not stated) 1.39%
CCN(CC)C(=O)Oc1ccc(Br)cc1C(=O)Nc1ccc(F)c(Cl)c1 6.75%
O=C(NC(Cc1c[nH]c2ccccc12)C(=O)O)/C(=C/c1ccco1)NC(=O)c1ccccc1 (configuration not stated) 12.3%
CCNc1nc(Oc2ccc(C(=O)OC)cc2)nc(N2CCOCC2)n1 11%
NC(=O)Cn1nc([N+](=O)[O-])nc1Oc1ccc(Br)cc1 -14.5%
Cc1csc(=O)n1CC(=O)OCC(=O)N(CC(C)C)c1c(N)n(Cc2ccccc2)c(=O)[nH]c1=O -0.534%
CC1=CCC2C(=O)N(c3cccc(C(=O)NC(C)c4ccccc4)c3)C(=O)C2C1 (configuration not stated) 5.67%
CN(c1ccc(OCC(=O)OCC(=O)Nc2cccc([N+](=O)[O-])c2)cc1)S(=O)(=O)c1ccc(F)cc1 -16%
CC(=O)NCCC(=O)Nc1cc(S(=O)(=O)N2CCCCC2)ccc1Oc1cccc(C)c1 -5.51%
CN(CC(=O)Nc1c(Cl)cccc1Cl)C(=O)CC1OC(=O)c2ccccc21 (configuration not stated) 3.23%
Nc1ccc(Nc2cc(O)c3ncccc3c2)cc1 -10.3%
COc1ccc(NC(=O)C/C(C)=N/NC(=O)c2cnccn2)cc1Cl 3.03%
COc1ccc(C(=O)CCc2ccccc2O)c(OC)c1 -1.09%
O=C(NCc1ccccc1Cl)C(=O)NCC1CCCN1S(=O)(=O)c1cccs1 (configuration not stated) 1.47%
CCOc1ccc(C(=O)CCC(=O)Nc2ccncc2)cc1 16.6%
Cc1ccc(S(=O)(=O)N(CC(=O)N/N=C/c2ccc(F)cc2)c2cccc3cccnc23)cc1 12.1%
O=C(Nc1cc(S(=O)(=O)N2CCOCC2)ccc1OCC(F)(F)F)c1ccc(N2CCCC2=O)cc1 -23.5%
Cc1ccc(O)c(-c2cc(C(=O)Nc3c(C)n(C)n(-c4ccccc4)c3=O)[nH]n2)c1 -3.31%
Cc1cc(C)nc(SC2CCCCC2NS(=O)(=O)c2ccc(Cl)cc2)n1 (configuration not stated) -8.85%
O=C(CN1CCN(S(=O)(=O)c2ccc3ccccc3c2)CC1)NC(=O)NC1CCCCC1 -19.3%
O=C(O)c1cc(S(=O)(=O)Nc2ccc3cn[nH]c3c2)ccc1Br -15.2%
CCCc1nc(SCC(=O)Nc2ccccc2OC)c2c(=O)n(C)c(=O)n(C)c2n1 12.4%
O=C(CCC(=O)OCc1cccc(C(=O)Oc2ccccc2)c1)Nc1cccc2ccccc12 -8.93%
CCOc1cc(/C=N/Nc2cc(C)nc3ccc(C)cc23)ccc1O -6.47%
CCn1cc(CN2CCC(n3nccc3NC(=O)CCCc3ccccc3)CC2)c(C)n1 4.01%
O=C(CN(C(=O)c1csnn1)c1cccc(F)c1)NCc1ccc(F)cc1 -3.74%
COc1ccc(COC(=O)c2ccc(Cl)c(S(=O)(=O)N3CCOCC3)c2)cc1F -8.01%
CC1(C)CC(O)C(CCC(O)c2ccccc2)C(C)(C)N1 (configuration not stated) 5.53%
COc1ccc(-c2nc(CS(=O)(=O)CC(=O)NCc3cccc(Br)c3)c(C)o2)cc1 17.1%
Cc1ccc(CNC(=O)CCS(=O)(=O)c2ccc3c(c2)CC(C)N3C(=O)C2CC2)o1 (configuration not stated) 1.79%
Cc1ccc2nc(NC(=O)CSc3nc(=O)n(CCCN(C)C)c4c3CCC4)sc2c1 3.73%
Cc1ccc(S(=O)(=O)N(C)C)cc1NC(=O)c1ccccc1Br 16.7%
CCC1(C)CC(=O)NC1=O (configuration not stated) 3.35%
CCc1cc(C(=O)OC)c(NC(=O)CC2Sc3ccc(C(F)(F)F)cc3NC2=O)s1 (configuration not stated) 17.3%
COc1ccc(N2CCN(C(=O)CN3C(=O)COc4ccccc43)CC2)cc1 -0.881%
CCOc1ccc(Br)cc1S(=O)(=O)Nc1ccc(S(=O)(=O)Nc2cc(C)on2)cc1 -19.4%
CCN(CC(=O)NC1CCS(=O)(=O)C1)S(=O)(=O)c1ccccc1 (configuration not stated) -0.424%
CC1CC(C)CN(CCCNC(=O)Cn2ncc3c([nH]c4ccccc43)c2=O)C1 (configuration not stated) 9.07%
O=C1COc2ccc(C(=O)COC(=O)C3CC(O)CN3S(=O)(=O)c3ccc(Cl)cc3)cc2N1 (configuration not stated) 5.76%
COc1ccc(S(=O)(=O)N2CCN(C(=O)N(C)C)C2C)cc1 (configuration not stated) -3.3%
Cc1ccc(NS(=O)(=O)c2ccc3c(c2)NC(=O)CO3)cc1 8.25%
CCCCc1ccc(NC(=S)N2CCCC(CO)C2)cc1 (configuration not stated) 3.85%
COC(=O)[C@H](Cc1ccccc1)NC(=O)[C@@H]1C[C@H]1[C@@H](NC(=O)OCc1ccccc1)c1ccccc1 -3.24%
CCOc1ncccc1C(=O)NNC(=O)c1cccc(S(=O)(=O)Nc2ccccc2OC)c1 16.1%
CN(Cc1nc2ccc(F)cc2[nH]1)Cc1nc(CC2CC2)no1 0.753%
NS(=O)(=O)c1ccc(CCNS(=O)(=O)c2cccc3cccnc23)cc1 8.75%
COc1ccc(S(=O)(=O)N2CCCC(C(=O)NCCCn3ccnc3)C2)cc1OC (configuration not stated) 10%
CCOC(=O)c1ccc2c(c1)nc(SCC(=O)NC(C)C)n2CC -9.46%
CC(C)C(NC(=O)c1c(F)cccc1F)C(=O)NNC(=O)c1ccccc1 (configuration not stated) -29.1%
O=C(O)c1cscn1 17.9%
COc1ccc(C(C(=O)NC2CCCC2)N(CCCO)C(=O)Cn2nnc(-c3ccc(C)o3)n2)cc1 (configuration not stated) -6.59%
CC(C)c1nnc(NC(=O)C2CC(=O)N(CCc3ccc(F)cc3)C2)s1 (configuration not stated) 1.05%
CCCCOC(=O)Nc1nccs1 1.29%
O=C(NCc1ccco1)C1CCCN1S(=O)(=O)c1ccccc1C(F)(F)F (configuration not stated) 5.37%
COc1ccc(C(=O)N(CCN2CCOCC2)CC(=O)NC2CCCC2)cc1OC 12.7%
COc1ccc(C2OC(=O)CC2C(=O)NC(C)C)cc1 (configuration not stated) -10.7%
COc1cccc2cc(-c3cc(=O)oc4cc(C)c(O)cc34)oc12 12.5%
C[C@@H](CN1CCC[C@H]1CN1C(N)=NC[C@@H]1Cc1ccccc1)N1C[C@@H](Cc2ccccc2)N(CCCC2CCCC2)C1=N -6.56%
CCN(CC)Cc1c(C(=O)N/N=C/c2cccc(OCc3ccc(F)cc3)c2)nnn1-c1nonc1N -9.2%

Source: PubChem BioAssay AID488837 (National Center for Advancing Translational Sciences (NCATS), 2010)
